# Reference: PubChem BioAssay AID504832 (National Center for Advancing Translational Sciences (NCATS), 2011)
# The whole screen tested about 310,000 compounds, of which about 18,000 (5.8%) were called active. Where a call stands in place of a potency, no number is given. Inconclusive results (about 22%) are left out. The call rests on the fitted dose curve; in most records, active means well fitted inhibition curve with a large enough effect; inconclusive means small, poorly fitted or top-dose-only effect, or another doubt; inactive means no such curve, though single readings can be large or run the other way. The full list was thinned out, with actives kept by preference.
# Experiment: Primary qHTS for delayed death inhibitors of the malarial parasite plastid, 48 hour incubation
# Settings: P. falciparum luciferase growth in erythrocytes; series mostly up to 28.7 µM
# From the text: The goal of this screen is to discover new antimalarial compounds that act by inhibiting the development of the apicoplast in the malarial parasite Plasmodium falciparum. The biochemical processes that make this organelle essential for erythrocytic stage parasites are not well understood. However, antibiotics such as azithromycin and tetracycline, which target the apicoplast translational machinery, have a potent antimalarial effect.
# We have developed a cell-based assay that measures parasite growth based on the expression of an integrated copy of a firefly luciferase reporter. To detect small molecules that cause this "delayed death" phenotype, erythrocytes infected with the luciferase-expressing parasites were incubated with compounds for either one or two generations, corresponding to 48 and 96 hours, respectively. Compounds that inhibit parasite growth in the second generation, but not the first, should be enriched in antimalarials that target the apicoplast. Growth inhibition is detected by a decrease in luciferase activity.
# Assay Provider: David Fidock and Eric Ekland, Columbia University
# Keywords: NIH Roadmap, MLPCN, MLI, MLSMR, qHTS, NCGC, qHTS, malaria, luciferase, viability
# Four microliters of culture medium (RPMI 1640 with 0.5% w/v Albumax (GIBCO), 24 mM sodium bicarbonate and 10 ug/mL gentamycin) were dispensed by a Multi-drop Combi into white solid 1536-well plates (Grenier) and 23 nL compound was added by a pin tool. Four microliters of infected erythrocytes (2% hematocrit, 0.1% parasitemia final concentration) in culture medium were dispensed and the plates incubated for 48 hours at 37 C in 5% CO2. Two microliters of luciferase detection reagent was added and luminescence was detected by a ViewLux (PerkinElmer) reader.
# Potency means the concentration at half of the fitted maximal effect.
row,Structure (SMILES),Potency
1,CCC(=O)Nc1ccc2nc(C)n(Cc3ccccc3Cl)c(=O)c2c1,13.1 µM (active)
2,COc1cc(CC(=O)Nc2nc(-c3ccc(F)c(F)c3)cs2)cc(OC)c1OC,inactive
3,CC1=NC2(CCCc3c2no[n+]3[O-])N(O)C1(C)C (stereo not given),7.38 µM (active)
4,Cc1ccc(-c2csc(NC(=O)c3cccs3)n2)cc1,inactive
5,O=C(CNC(=O)c1ccc(Br)o1)Nc1ccccc1,inactive
6,O=C(NC1CC1)C(Cc1ccccc1)NS(=O)(=O)c1ccccc1F (stereo not given),inactive
7,COc1ccc(S(=O)(=O)NCc2ccc(C(=O)N3CCC4(CC3)OCCO4)cc2)cc1,inactive
8,CCOc1ccc(S(=O)(=O)N2CCC(C(=O)NCC(=O)Nc3cccc(Cl)c3C)CC2)cc1,inactive
9,Nn1c(SCC(=O)Nc2nccs2)nnc1-c1ccco1,inactive
10,Cc1cc(OCCCN2CCN(Cc3ccccc3)CC2)ccc1[N+](=O)[O-],inactive
11,COc1cc(OC)c(C(=O)OCC(=O)N2CC(=O)Nc3ccccc32)cc1OC,inactive
12,COc1ccc(NC(=O)NNC(=O)COc2cc(C)c(Cl)c(C)c2)c(OC)c1,inactive
13,COc1ccc(CCN(Cc2cc3cccc(C)c3[nH]c2=O)C(=O)N2CCCC2)cc1OC,8.28 µM (active)
14,CCN1C(=S)N[C@@H](CCc2ccccc2)[C@H](C(=O)OC)[C@H]1C,inactive
15,COC(=O)c1ccc([C@@H](O)[C@H](C)C(=O)CC(=O)OC(C)(C)C)cc1,inactive
16,O=C(CCNC(=O)c1ccc(Br)cc1)NCCCc1ccccc1,inactive
17,NC(=O)C1CCN(C(=O)COc2cccc3cccnc23)CC1,inactive
18,Cc1ccn2c(=O)c(C(=O)NCCC3=CCCCC3)c(O)nc2c1,inactive
19,Cc1ccc(OCC(=O)NNC(=S)NCc2ccccc2)cc1,inactive
20,O=C(NCc1nnc(SCC(=O)N2CCCCCC2)o1)c1ccc(F)cc1,inactive
21,O=C(COC(=O)CNC(=O)C1CCCCC1)NCc1ccccc1,inactive
22,CCOc1ccc(C(=O)Nc2cc(Cl)ccc2-n2cncn2)cc1OC,inactive
23,COc1ccc(C(=O)C2CCCN(C(=O)c3cc(C)on3)C2)cc1F (stereo not given),inactive
24,Cc1csc(SCC(=O)N(c2ccccc2)C(C)C)n1,10.4 µM (active)
25,COc1ccc2oc(C(=O)OCC(=O)N(CC(C)C)c3c(N)n(Cc4ccccc4)c(=O)[nH]c3=O)c(C)c2c1,inactive

row,Structure (SMILES),Potency
1,Cc1ccc2[nH]cc(CCNC(=O)C3CCCCC3)c2c1,inactive
2,O=C(CN1CCOCC1)Nc1c(Cl)cc(Cl)cc1Cl,inactive
3,Cc1n[nH]c(=O)c2c(NC(=O)COC(=O)c3ncc(Cl)c(Cl)c3Cl)oc(C)c12,inactive
4,COc1ccc(-c2nn(-c3ccccc3)cc2C(=O)Nc2nccs2)cc1OC,13.1 µM (active)
5,Cc1noc(C)c1CSCC(=O)Nc1ccc(Br)cc1Cl,inactive
6,C[C@@H](NC(=O)[C@@H]1Cc2ccccc2CN1)C(=O)NC1CCCC1,inactive
7,Cn1c(SCC(=O)OC2CCCCC2)nnc1-c1ccc(S(=O)(=O)N2CCCC2)cc1,2.62 µM (active)
8,CN(CC(=O)NCc1ccc(Cl)cc1)S(=O)(=O)c1cccs1,inactive
9,Cc1ccc(C)c(-c2nnc(NC(=O)CS(=O)(=O)c3ccccc3)o2)c1,13.1 µM (active)
10,COc1ccc(CNC(=O)C(=O)NCC2OCCN2C(=O)c2ccc(OC)cc2)cc1 (stereo not given),inactive
11,O=C(NCCCN1CCCC1=O)c1ccc(S(=O)(=O)Nc2ccccc2)cc1,inactive
12,CSc1nnc2ccc(-c3ccc(C)cc3)nn12,inactive
13,COCCn1c(C)cc(C(=O)COC(=O)CNC(=O)c2ccco2)c1C,inactive
14,Cc1cc(NC(=O)Nc2c[nH]c(=O)[nH]c2=O)ccc1Br,inactive
15,N#Cc1c(/N=C/N2CCCC2)oc(-c2ccccc2)c1-c1ccccc1,4.65 µM (active)
16,Cc1cc(N2CCN(c3ccccc3)CC2)nc(N2CCOCC2)n1,inactive
17,Cc1c(O)c(C)c2c(c1O)C(=O)C[C@@H](c1ccccc1)O2,13.1 µM (active)
18,N#C/C(=C(/O)Cc1cccc2ccccc12)c1nc2ccccc2s1,inactive
19,O=C(CNc1cccc(S(=O)(=O)N2CCCCC2)c1)Nc1ccccc1F,inactive
20,CCOC(=O)N1CCN(C(=O)C(=O)Nc2sc3c(c2C#N)CC(C)(C)OC3)CC1,inactive
21,Cc1ccc(NS(=O)(=O)c2ccc(-c3ccc(=O)[nH]n3)o2)c(C)c1,inactive
22,CC1CCN(C(=O)c2ccccc2NC(=O)Cc2ccccc2)CC1,inactive
23,CN(CCc1cnn(C)c1)Cc1cn(C)nc1-c1ccccc1F,inactive
24,COc1ccc(Cn2c(-c3ccc(Cl)cc3)c[n+]3ccccc23)cc1,0.522 µM (active)
25,O=C(Nc1ccccc1F)c1ccccc1-c1ccccc1,inactive
